# Measured values as given in PubChem BioAssay (NCI).
# About 83,000 compounds went through this panel and 20% of them were active in at least one assay; those are over-represented in the sample as a whole.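 The endpoint reported here, percent growth, reads 100 for growth as untreated, 0 for no net growth and -100 for all cells dead.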 Unmarked numbers belong to inactive results. Activity calls are given as the source filed them. How the source made its calls: active means growth percent below 10; inactive means the rest.
# Legend:
# Test in all cases: NCI-60 one-dose screen, 48 h (100 = growth as untreated, 0 = no growth, -100 = all killed)
# Settings in all cases: 10 µM unless noted
# NCI-H23 lung = system: NCI-H23 lung
# NCI-H226 lung = system: NCI-H226 lung
# NCI-H322M lung = system: NCI-H322M lung
# HOP-62 NSCLC = system: HOP-62 NSCLC
# NCI-H460 lung = system: NCI-H460 lung
# HOP-92 NSCLC = system: HOP-92 NSCLC
# NCI-H522 lung = system: NCI-H522 lung
# A549/ATCC NSCLC = system: A549/ATCC NSCLC
# 786-0 renal = system: 786-0 renal
# COLO 205 colon = system: COLO 205 colon
# DU-145 prostate = system: DU-145 prostate
# K-562 leukemia = system: K-562 leukemia
# MALME-3M melanoma = system: MALME-3M melanoma
# MDA-MB-231 breast = system: MDA-MB-231 breast
# RXF 393 renal = system: RXF 393 renal
# SF-268 CNS = system: SF-268 CNS
# SF-295 CNS = system: SF-295 CNS
# SF-539 CNS = system: SF-539 CNS
# UACC-257 melanoma = system: UACC-257 melanoma
# M14 melanoma = system: M14 melanoma
SMILES,growth (NCI-H23 lung),growth (NCI-H226 lung),growth (NCI-H322M lung),growth (HOP-62 NSCLC),growth (NCI-H460 lung),growth (HOP-92 NSCLC),growth (NCI-H522 lung),growth (A549/ATCC NSCLC),growth (786-0 renal),growth (COLO 205 colon),growth (DU-145 prostate),growth (K-562 leukemia),growth (MALME-3M melanoma),growth (MDA-MB-231 breast),growth (RXF 393 renal),growth (SF-268 CNS),growth (SF-295 CNS),growth (SF-539 CNS),growth (UACC-257 melanoma),growth (M14 melanoma)
C#Cc1cc(C(=O)Nc2ccc(CNCCN3CCOCC3)c(C(F)(F)F)c2)ccc1C,92.2%,95.4%,98.3%,102%,101%,68.7%,89.6%,87.7%,80.7%,105%,97%,67.1%,92.1%,90.3%,74.7%,86.3%,99.6%,93.6%,98.6%,101%
COc1ccc(CC(C)=C(c2ccc(OCCN3CCCC3)cc2)c2ccc(OCCN3CCCC3)cc2)cc1,-82.4% (active),-69.2% (active),-75.7% (active),-66% (active),-62.3% (active),-82.4% (active),-86% (active),-68.2% (active),-79.3% (active),-61% (active),-88.6% (active),1.41% (active),-82.9% (active),-83.9% (active),-95.3% (active),-64.4% (active),-87.7% (active),-90.1% (active),-86.6% (active),-87.5% (active)
CC(C)[C@H]1c2[nH]c3ccccc3c2C[C@H]2C(=O)N(CCCCCCC(=O)NO)CC(=O)N12,87.6%,102%,88.4%,85.7%,78.5%,74.9%,42.8%,98.7%,97.3%,83.8%,92.4%,60.6%,31.1%,92.5%,87%,107%,95.2%,73.6%,57.7%,82.2%
CN1CCN(c2ccc(Nc3nc(NCCNC(=O)c4ccccc4)c4sccc4n3)cc2)CC1,74.2%,108%,85.2%,104%,74%,69.4%,68.4%,67.4%,45.6%,56.5%,79.4%,8.82% (active),30.6%,54.3%,33.8%,64.6%,76.9%,-75.4% (active),33.3%,27.8%
Clc1ccc2[nH]cc(-c3nn4cc(-c5cccnc5)nc4s3)c2c1,92.8%,96.5%,98%,82.2%,99.9%,83.6%,97.1%,99.4%,113%,88.9%,107%,94.7%,90.6%,71.7%,113%,107%,96.7%,95.6%,109%,99.2%
CN1CCN(c2ccc(Nc3nc(NCCNS(=O)(=O)c4ccc(Cl)cc4)c4sccc4n3)cc2)CC1,96%,105%,99.4%,104%,98.8%,49.4%,106%,92.7%,75.8%,99.7%,98.2%,9.68% (active),105%,95%,41.2%,70%,97.9%,85.5%,87.5%,102%
Cc1[nH]c(C(=O)Nc2ccc(C(=O)NCC3CCNCC3)cc2OC(C)C)c(Cl)c1Cl,83%,83.6%,92.1%,86.4%,34.7%,65.9%,90.7%,65.4%,79.8%,-13.3% (active),80.2%,10.6%,80.1%,72.3%,71.3%,76.6%,73.5%,83.8%,101%,62.4%
N#Cc1c(-c2ccc(F)cc2)cc(-c2c[nH]c3ccccc23)nc1-c1c[nH]c2ccccc12,100%,94%,106%,101%,104%,93.4%,97%,101%,99.5%,113%,106%,105%,102%,102%,112%,101%,103%,100%,107%,97.4%
Cc1ccccc1Nc1nc(SC(C)C)nc(-c2ccccc2)c1C#N,31.7%,81.1%,70%,37%,45.5%,64.5%,73%,102%,10.6%,119%,76.6%,46.3%,66.3%,67.9%,28.1%,57%,23.8%,28.1%,107%,77.2%
COC(=O)CCSC1=C(C)C(=O)c2ccccc2C1=O,71.3%,86.7%,99%,107%,101%,88.6%,62.4%,106%,103%,120%,111%,38.4%,104%,75.6%,87.3%,97.4%,102%,78.6%,106%,107%
O=C(CSc1nnc(-c2ccc(Cl)cc2)n1-c1ccccc1)Nc1ccccc1Cl,48.5%,48.7%,66.2%,115%,54.5%,101%,76.2%,30.4%,42.1%,88.7%,68.4%,67.1%,79.2%,44.8%,74%,81.5%,31.5%,52.1%,95.1%,78.2%
Cc1ccc(C)c(NC2=C(Cl)C(=O)c3nc(C)ccc3C2=O)c1,-38% (active),10.5%,24.2%,7.19% (active),48.9%,-13.8% (active),-35.9% (active),31%,4.67% (active),107%,-76.4% (active),1.06% (active),-52.4% (active),-14.5% (active),-43.5% (active),-1.66% (active),-24.1% (active),-95.1% (active),-87.7% (active),-55.8% (active)
NC1CC2(CCN(c3cnc(C(=O)Nc4cc(F)cc5cccnc45)cn3)CC2)C1,88.6%,93.2%,87.4%,96%,83.8%,79.7%,93.3%,63.2%,71.8%,49.9%,81.3%,-13.3% (active),96.2%,80.1%,73.5%,83.1%,58%,75.7%,103%,78.9%
Cc1ccc(OCc2occc2C(=O)N2CCOCC2)cc1,101%,96.9%,106%,-95.9% (active),107%,103%,100%,109%,98.7%,117%,103%,98.9%,102%,109%,99.8%,97.5%,96.3%,100%,116%,99.3%
CN1CCN(c2ccc(Nc3nc(NCCNC(=O)c4ccc(F)cc4)c4sccc4n3)cc2)CC1,74.2%,91.1%,81.7%,99.4%,84.5%,50.1%,68.1%,77.9%,52.3%,44.3%,87.8%,19.8%,-54.2% (active),59.4%,14.1%,73.8%,61%,-64.7% (active),0.258% (active),-10.1% (active)
